# Data taken from ChEMBL document CHEMBL1961873, “Compounds: GSK PKIS; Assays: Nanosyn kinase panel” (2012).
# Key:
# [1] = target: Death-associated protein kinase 1 (Homo sapiens) (UniProt P53355); settings: at 1 µM;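 further: each value is a mean inhibition figure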
# [2] = target: T1, Serine/threonine-protein kinase DCLK2 (Homo sapiens) (UniProt Q8N568); settings: at 0.1 µM
# T1 sequence (whole entry): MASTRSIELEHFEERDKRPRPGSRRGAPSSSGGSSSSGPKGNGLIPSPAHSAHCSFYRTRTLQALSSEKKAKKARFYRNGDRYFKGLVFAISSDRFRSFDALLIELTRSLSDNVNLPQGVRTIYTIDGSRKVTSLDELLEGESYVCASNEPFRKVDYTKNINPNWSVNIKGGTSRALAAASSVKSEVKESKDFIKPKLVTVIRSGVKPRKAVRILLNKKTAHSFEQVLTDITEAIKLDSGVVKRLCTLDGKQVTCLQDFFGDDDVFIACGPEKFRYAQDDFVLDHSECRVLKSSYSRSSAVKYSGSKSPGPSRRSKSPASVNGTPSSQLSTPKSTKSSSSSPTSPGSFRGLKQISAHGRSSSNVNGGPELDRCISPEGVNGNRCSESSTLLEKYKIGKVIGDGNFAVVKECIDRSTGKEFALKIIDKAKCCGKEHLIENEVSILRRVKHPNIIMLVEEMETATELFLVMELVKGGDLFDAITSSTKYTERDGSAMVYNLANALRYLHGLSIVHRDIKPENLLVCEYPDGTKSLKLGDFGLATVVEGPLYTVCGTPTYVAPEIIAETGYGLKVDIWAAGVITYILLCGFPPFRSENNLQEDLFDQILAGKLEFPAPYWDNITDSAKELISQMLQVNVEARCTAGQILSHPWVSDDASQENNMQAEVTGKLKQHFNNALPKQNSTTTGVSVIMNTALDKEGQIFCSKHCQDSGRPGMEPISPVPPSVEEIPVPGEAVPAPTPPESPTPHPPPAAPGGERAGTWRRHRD
# [3] = target: T1, Serine/threonine-protein kinase DCLK2 (Homo sapiens); settings: at 1 µM
# [4] = target: MAP kinase-activated protein kinase 2 (Homo sapiens) (UniProt P49137); settings: at 0.1 µM
# [5] = target: MAP kinase-activated protein kinase 2 (Homo sapiens) (UniProt P49137); settings: at 1 µM
# [6] = target: MAP kinase-activated protein kinase 3 (Homo sapiens) (UniProt Q16644); settings: at 0.1 µM
# [7] = target: MAP kinase-activated protein kinase 3 (Homo sapiens) (UniProt Q16644); settings: at 1 µM
# [8] = target: Serine/threonine-protein kinase MARK1 (Homo sapiens) (UniProt Q9P0L2); settings: at 0.1 µM
# [9] = target: Serine/threonine-protein kinase MARK1 (Homo sapiens) (UniProt Q9P0L2); settings: at 1 µM
# [10] = target: MAP/microtubule affinity-regulating kinase 3 (Homo sapiens) (UniProt P27448); settings: at 0.1 µM
# [11] = target: MAP/microtubule affinity-regulating kinase 3 (Homo sapiens) (UniProt P27448); settings: at 1 µM
# [12] = target: T2, MAP/microtubule affinity-regulating kinase 4 (Homo sapiens) (UniProt Q96L34); settings: at 0.1 µM
# T2 sequence (whole entry): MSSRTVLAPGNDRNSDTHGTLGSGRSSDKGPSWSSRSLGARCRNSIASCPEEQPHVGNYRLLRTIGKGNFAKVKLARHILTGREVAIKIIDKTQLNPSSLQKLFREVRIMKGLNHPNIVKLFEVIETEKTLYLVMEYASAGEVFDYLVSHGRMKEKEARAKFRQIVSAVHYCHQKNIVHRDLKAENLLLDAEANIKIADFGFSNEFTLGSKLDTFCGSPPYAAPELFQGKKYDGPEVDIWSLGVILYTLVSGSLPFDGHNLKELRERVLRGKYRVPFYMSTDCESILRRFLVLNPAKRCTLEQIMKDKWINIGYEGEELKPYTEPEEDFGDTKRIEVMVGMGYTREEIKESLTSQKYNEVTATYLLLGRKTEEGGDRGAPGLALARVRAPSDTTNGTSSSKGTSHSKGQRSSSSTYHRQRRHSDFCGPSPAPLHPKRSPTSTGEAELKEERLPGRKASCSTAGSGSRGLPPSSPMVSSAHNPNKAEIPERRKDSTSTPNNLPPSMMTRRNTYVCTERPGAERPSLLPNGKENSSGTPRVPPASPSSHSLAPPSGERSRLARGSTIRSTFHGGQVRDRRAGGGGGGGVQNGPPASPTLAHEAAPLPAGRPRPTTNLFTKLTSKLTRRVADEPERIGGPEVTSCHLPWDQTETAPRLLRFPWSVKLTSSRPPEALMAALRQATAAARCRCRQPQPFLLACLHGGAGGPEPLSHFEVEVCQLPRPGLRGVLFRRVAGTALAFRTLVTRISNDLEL
# [13] = target: T2, MAP/microtubule affinity-regulating kinase 4 (Homo sapiens); settings: at 1 µM
# [14] = target: Maternal embryonic leucine zipper kinase (Homo sapiens) (UniProt Q14680); settings: at 0.1 µM
# [15] = target: Maternal embryonic leucine zipper kinase (Homo sapiens) (UniProt Q14680); settings: at 1 µM
# [16] = target: MAP kinase-interacting serine/threonine-protein kinase 1 (Homo sapiens) (UniProt Q9BUB5); settings: at 0.1 µM
# [17] = target: MAP kinase-interacting serine/threonine-protein kinase 1 (Homo sapiens) (UniProt Q9BUB5); settings: at 1 µM
# [18] = target: MAP kinase-interacting serine/threonine-protein kinase 2 (Homo sapiens) (UniProt Q9HBH9); settings: at 0.1 µM
# [19] = target: MAP kinase-interacting serine/threonine-protein kinase 2 (Homo sapiens) (UniProt Q9HBH9); settings: at 1 µM
# [20] = target: Serine/threonine-protein kinase MARK2 (Homo sapiens) (UniProt Q7KZI7); settings: at 0.1 µM;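 further: mean percent inhibition of PAR-1Balpha kinase activity, reported from the GSK PKIS screen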
# Chain of MAP/microtubule affinity-regulating kinase 3 (Homo sapiens) (P27448 whole entry, looked up): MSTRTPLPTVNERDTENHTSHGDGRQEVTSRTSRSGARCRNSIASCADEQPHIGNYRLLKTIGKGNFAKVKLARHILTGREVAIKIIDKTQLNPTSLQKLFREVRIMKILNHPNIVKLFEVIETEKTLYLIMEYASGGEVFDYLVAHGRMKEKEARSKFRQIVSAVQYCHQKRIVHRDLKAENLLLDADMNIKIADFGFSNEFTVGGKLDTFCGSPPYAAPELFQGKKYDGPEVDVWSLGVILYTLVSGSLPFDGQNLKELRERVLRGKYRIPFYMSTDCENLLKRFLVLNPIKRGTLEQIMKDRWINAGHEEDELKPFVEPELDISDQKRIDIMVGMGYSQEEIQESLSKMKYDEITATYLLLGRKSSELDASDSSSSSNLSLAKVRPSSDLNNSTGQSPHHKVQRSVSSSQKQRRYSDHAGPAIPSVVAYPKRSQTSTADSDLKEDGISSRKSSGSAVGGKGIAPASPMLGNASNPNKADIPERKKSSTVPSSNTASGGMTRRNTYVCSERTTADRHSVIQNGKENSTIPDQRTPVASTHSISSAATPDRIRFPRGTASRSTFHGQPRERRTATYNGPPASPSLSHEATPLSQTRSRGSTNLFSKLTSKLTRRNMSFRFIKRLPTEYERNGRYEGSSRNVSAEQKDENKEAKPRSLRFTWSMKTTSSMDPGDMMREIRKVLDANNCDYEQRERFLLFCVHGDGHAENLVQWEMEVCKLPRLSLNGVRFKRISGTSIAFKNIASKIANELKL
# Chain of MAP kinase-interacting serine/threonine-protein kinase 2 (Homo sapiens) (Q9HBH9 whole entry, looked up): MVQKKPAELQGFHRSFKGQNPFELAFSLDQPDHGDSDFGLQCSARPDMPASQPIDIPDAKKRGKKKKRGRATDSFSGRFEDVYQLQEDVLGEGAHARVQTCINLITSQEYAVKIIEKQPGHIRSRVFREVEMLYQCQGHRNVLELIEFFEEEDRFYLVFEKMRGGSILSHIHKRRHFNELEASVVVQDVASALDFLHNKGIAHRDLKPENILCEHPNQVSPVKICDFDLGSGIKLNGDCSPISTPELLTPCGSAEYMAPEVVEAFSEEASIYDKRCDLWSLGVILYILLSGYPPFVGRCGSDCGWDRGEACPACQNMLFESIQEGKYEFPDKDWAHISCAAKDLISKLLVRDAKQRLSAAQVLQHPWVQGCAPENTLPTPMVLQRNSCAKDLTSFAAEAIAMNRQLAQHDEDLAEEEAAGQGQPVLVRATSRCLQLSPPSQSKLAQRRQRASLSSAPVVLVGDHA
# Chain of Death-associated protein kinase 1 (Homo sapiens) (P53355 whole entry, looked up): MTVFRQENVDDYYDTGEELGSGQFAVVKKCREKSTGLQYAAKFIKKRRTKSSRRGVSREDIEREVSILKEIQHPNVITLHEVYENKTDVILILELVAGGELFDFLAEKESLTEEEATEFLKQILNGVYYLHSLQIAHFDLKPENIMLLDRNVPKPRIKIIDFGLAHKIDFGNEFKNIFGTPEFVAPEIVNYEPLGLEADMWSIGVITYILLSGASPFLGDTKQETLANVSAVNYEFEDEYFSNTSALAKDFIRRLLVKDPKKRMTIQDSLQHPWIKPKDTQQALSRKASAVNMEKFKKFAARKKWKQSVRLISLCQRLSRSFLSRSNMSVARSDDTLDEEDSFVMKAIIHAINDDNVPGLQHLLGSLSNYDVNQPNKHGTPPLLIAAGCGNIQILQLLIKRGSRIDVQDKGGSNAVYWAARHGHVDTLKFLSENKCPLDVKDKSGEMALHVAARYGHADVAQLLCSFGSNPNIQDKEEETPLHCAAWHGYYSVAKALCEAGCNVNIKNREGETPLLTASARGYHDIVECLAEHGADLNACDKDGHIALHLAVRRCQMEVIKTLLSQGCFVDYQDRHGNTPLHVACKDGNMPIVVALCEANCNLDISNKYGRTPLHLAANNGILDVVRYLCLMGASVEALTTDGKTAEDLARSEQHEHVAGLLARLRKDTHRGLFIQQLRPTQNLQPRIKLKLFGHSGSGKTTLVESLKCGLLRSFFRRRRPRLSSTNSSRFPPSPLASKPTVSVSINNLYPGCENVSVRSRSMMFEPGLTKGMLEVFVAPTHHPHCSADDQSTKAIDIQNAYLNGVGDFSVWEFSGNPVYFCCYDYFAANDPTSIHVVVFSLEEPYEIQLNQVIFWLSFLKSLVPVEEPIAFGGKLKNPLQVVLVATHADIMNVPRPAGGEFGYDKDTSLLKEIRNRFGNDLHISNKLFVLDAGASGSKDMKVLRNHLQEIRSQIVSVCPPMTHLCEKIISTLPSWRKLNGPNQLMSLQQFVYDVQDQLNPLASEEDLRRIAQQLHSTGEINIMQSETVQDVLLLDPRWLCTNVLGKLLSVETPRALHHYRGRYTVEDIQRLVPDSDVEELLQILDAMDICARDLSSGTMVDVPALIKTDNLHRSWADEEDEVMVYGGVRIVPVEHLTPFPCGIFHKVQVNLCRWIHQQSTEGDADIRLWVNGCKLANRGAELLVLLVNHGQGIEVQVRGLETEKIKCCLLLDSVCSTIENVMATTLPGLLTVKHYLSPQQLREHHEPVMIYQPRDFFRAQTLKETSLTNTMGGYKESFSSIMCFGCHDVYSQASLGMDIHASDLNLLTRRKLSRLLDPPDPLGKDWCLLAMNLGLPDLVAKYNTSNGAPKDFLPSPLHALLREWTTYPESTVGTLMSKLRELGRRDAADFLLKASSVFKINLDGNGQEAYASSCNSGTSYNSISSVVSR
# Chain of Maternal embryonic leucine zipper kinase (Homo sapiens) (Q14680 whole entry, looked up): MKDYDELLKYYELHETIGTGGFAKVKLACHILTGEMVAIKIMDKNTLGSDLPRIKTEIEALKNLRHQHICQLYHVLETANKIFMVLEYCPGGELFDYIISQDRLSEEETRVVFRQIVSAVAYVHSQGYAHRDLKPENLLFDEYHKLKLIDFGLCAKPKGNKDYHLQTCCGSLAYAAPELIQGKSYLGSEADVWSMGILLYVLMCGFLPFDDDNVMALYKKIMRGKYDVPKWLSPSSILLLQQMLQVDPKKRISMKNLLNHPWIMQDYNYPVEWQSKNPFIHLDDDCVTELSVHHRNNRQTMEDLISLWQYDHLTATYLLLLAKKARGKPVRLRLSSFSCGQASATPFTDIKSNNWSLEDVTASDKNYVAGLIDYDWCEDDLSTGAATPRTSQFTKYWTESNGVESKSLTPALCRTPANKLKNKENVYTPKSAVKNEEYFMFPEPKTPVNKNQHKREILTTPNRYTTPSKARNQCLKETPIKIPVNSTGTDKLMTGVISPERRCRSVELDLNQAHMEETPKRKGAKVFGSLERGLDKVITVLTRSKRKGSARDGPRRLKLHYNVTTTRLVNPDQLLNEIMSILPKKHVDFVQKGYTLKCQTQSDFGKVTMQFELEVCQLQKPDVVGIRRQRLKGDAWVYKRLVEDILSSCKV
# Chain of Serine/threonine-protein kinase MARK1 (Homo sapiens) (Q9P0L2 whole entry, looked up): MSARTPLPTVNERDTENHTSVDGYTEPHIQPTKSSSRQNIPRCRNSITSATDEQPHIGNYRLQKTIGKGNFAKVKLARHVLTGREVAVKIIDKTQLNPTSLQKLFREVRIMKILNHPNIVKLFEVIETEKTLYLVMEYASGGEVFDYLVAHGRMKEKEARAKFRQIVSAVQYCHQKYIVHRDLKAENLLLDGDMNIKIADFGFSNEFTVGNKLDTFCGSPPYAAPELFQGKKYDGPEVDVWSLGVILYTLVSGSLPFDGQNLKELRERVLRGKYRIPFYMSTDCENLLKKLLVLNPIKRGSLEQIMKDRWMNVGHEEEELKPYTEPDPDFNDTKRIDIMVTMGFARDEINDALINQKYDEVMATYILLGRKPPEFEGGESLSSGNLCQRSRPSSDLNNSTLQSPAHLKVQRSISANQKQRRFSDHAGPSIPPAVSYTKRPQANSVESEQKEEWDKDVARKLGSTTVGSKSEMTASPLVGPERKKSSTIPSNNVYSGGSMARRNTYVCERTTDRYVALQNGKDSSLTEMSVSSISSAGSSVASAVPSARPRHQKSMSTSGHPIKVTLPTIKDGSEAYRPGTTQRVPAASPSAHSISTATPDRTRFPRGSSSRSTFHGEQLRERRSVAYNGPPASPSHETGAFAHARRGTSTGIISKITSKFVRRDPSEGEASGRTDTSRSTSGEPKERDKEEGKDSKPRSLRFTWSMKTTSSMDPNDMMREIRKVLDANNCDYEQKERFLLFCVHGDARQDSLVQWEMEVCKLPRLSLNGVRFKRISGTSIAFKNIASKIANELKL
# Chain of MAP kinase-activated protein kinase 3 (Homo sapiens) (Q16644 whole entry, looked up): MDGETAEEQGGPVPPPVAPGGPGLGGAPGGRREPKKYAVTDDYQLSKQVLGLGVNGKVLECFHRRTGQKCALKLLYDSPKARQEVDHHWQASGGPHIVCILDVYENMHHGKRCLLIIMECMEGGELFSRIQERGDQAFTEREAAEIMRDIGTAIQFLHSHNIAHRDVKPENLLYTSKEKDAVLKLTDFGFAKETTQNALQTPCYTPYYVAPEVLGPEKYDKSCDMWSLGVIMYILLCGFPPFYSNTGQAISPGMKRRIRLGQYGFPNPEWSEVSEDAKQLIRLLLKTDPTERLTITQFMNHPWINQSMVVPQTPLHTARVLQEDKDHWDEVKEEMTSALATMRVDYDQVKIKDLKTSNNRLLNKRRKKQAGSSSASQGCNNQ
# Chain of MAP kinase-interacting serine/threonine-protein kinase 1 (Homo sapiens) (Q9BUB5 whole entry, looked up): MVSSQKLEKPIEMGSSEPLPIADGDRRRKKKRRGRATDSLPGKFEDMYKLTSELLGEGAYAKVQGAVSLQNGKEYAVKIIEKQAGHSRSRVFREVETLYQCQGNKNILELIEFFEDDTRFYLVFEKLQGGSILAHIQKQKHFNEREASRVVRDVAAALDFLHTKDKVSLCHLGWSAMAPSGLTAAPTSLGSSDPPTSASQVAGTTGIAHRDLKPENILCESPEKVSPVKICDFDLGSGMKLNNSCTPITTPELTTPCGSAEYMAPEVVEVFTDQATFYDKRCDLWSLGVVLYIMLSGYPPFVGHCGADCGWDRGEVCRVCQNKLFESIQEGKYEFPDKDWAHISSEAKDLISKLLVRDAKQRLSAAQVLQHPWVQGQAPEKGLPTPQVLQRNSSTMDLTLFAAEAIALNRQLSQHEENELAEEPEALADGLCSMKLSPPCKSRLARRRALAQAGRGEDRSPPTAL
SMILES,inhibition [1],inhibition [2],inhibition [3],inhibition [4],inhibition [5],inhibition [6],inhibition [7],inhibition [8],inhibition [9],inhibition [10],inhibition [11],inhibition [12],inhibition [13],inhibition [14],inhibition [15],inhibition [16],inhibition [17],inhibition [18],inhibition [19],inhibition [20]
c1ccc(-c2n[nH]cc2-c2ccnc(-c3ccc(OCCN4CCOCC4)cc3)c2)nc1,1.17%,4.23%,4.29%,0.95%,0.98%,0.91%,8%,4.58%,4.86%,7.18%,5.45%,4.57%,5.04%,-1.03%,3.77%,4.82%,2.74%,3.62%,2.02%,4.23%
N#Cc1ccc(Oc2nccc(-c3c(-c4ccc(F)cc4)ncn3C3CCNCC3)n2)cc1,-0.22%,1.3%,3.06%,1.77%,1.32%,13.9%,30.8%,0.23%,3.06%,1.6%,0.33%,2.3%,2.46%,6.59%,4.91%,2.51%,2.45%,-0.25%,-0.69%,-1.85%
O=C(Nc1n[nH]c2cc(-c3cc(F)ccc3F)ccc12)C1CC1,-0.43%,1.87%,0.55%,1.65%,1.03%,3.84%,3.99%,2.47%,5.89%,2.76%,-0.14%,2.5%,5.44%,2.11%,5.13%,3.39%,12.6%,1.25%,2.16%,-1.51%
Fc1ccc(-c2c(-c3ccncc3)nc3n2CCS3)cc1,-1.77%,-5.23%,-4.37%,0.4%,0.36%,1.43%,1.3%,2.07%,3.24%,1.44%,11.9%,1.3%,2.25%,4.24%,7.4%,0.84%,8.91%,0.34%,6.79%,1.04%
O=C(Nc1n[nH]c2nc(-c3ccco3)ccc12)C1CC1,8.47%,-5.65%,-0.3%,3.08%,2.89%,7.07%,7.18%,-0.31%,0.25%,3.27%,1.53%,0.31%,0.56%,2.23%,2.05%,1.89%,9.62%,0.06%,4.01%,0.19%
COc1cc(Nc2ncc3c(C)nc(-c4cccc(C(F)(F)F)c4)n3n2)cc(OC)c1OC,1.2%,0.76%,-1.04%,1.86%,2.09%,4.68%,5.16%,2.7%,15.5%,1.84%,7.63%,1.28%,7.81%,13.1%,63.1%,3.56%,7.34%,2.94%,6%,0.26%
